Data as given in ChEMBL document CHEMBL3988442, “University of Dundee, Small-Polar-MMV Screening Library” (2021).
For part of these data: Measured potencies and affinities stand elsewhere.

Experiments:
Set-up in all cases: scale not given: direction of the effect not stated beside the values
[1] = target: Protein translocase subunit SecA (Escherichia coli (strain K12)) (UniProt P10408); assay: Assay to Identify E. coli SecA ATPase Inhibitors; format: functional; details: 30 µM
[2] = target: T1, Ubiquitin-activating enzyme e1, putative (Leishmania donovani (strain BPK282A1)) (UniProt E9BSI1); assay: Leishmania donovani Ubiquitin Activating Enzyme (LdE1); format: functional; details: 30 µM
T1 sequence (whole entry): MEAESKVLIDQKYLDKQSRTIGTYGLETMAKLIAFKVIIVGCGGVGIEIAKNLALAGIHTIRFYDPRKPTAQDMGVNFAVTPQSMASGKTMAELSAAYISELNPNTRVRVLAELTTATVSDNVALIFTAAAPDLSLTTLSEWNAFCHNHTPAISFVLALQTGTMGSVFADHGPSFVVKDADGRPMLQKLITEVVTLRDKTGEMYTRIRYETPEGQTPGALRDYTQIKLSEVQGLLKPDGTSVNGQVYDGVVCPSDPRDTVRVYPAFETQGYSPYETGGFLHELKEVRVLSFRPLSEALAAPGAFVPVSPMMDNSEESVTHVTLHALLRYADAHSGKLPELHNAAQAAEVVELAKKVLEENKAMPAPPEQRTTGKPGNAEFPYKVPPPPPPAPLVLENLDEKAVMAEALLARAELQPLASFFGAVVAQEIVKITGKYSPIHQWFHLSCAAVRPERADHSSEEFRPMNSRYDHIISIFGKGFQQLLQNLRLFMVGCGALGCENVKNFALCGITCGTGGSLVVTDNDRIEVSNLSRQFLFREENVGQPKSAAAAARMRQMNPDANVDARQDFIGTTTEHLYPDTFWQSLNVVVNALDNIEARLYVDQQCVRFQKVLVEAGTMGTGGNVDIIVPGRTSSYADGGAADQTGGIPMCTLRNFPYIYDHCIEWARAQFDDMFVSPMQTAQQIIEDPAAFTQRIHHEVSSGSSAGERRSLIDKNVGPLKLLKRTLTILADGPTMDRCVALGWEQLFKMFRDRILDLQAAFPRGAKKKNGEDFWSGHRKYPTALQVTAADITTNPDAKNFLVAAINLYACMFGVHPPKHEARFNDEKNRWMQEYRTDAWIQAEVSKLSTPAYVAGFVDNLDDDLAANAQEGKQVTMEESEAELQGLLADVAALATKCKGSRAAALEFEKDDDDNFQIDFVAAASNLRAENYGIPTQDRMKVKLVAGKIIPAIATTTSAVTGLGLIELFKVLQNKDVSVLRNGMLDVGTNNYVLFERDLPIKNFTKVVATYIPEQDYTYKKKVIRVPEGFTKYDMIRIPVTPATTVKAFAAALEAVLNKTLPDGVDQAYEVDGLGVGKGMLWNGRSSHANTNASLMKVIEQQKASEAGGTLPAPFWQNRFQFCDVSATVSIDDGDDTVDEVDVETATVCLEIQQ

[3] = target: Sialic acid-binding Ig-like lectin 9 (Homo sapiens) (UniProt Q9Y336); assay: Hs-Siglec9 ALPHAscreen SOP 20170721; details: 10 µM
Sialic acid-binding Ig-like lectin 9 (Homo sapiens), sequence (Q9Y336 whole entry): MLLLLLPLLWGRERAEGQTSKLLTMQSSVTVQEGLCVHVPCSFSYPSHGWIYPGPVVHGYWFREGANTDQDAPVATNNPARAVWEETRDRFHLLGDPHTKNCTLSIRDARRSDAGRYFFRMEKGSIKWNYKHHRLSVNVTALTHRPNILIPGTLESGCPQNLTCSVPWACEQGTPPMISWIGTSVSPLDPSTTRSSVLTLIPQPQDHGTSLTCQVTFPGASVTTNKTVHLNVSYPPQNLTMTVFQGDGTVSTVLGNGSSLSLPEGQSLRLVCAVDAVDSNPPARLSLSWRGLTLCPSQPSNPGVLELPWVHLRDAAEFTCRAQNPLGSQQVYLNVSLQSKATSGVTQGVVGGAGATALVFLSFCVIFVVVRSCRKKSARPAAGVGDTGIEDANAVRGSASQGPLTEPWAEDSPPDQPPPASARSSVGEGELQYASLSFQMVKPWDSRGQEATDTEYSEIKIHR

Trypanosoma cruzi = assay: Trypanosoma cruzi phosphomannomutase and mannose-1-phosphate guanylyltransferase assay; format: functional; details: 10 µM
[4] = target: T2, Arginase-2, mitochondrial (Homo sapiens) (UniProt P78540); assay: in vitro enzyme assay to detect the production of urea directly proportional to the activity of Arginase II; format: functional; details: 33.3 µM; further: in the data most compounds retested in dose-response had high values
T2 sequence (whole entry): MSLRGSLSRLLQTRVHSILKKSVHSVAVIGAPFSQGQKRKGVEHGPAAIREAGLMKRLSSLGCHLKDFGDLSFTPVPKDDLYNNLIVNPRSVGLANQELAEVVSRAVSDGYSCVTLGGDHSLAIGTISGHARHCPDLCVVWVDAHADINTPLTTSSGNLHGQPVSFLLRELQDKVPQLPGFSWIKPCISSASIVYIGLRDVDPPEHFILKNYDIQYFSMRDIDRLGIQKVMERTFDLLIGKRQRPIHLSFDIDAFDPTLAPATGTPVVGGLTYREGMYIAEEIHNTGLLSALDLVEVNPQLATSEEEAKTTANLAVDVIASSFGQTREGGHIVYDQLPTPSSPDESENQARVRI

[5] = target: T3, Proteasome subunit beta (Trypanosoma cruzi) (UniProt O96673); assay: Trypanosoma cruzi proteasome chymotrypsin-like activity (TcProtChymo) assay.; further: in the data most compounds retested in dose-response had high values; format: functional; details: 9.37 µM
T3 sequence (whole entry): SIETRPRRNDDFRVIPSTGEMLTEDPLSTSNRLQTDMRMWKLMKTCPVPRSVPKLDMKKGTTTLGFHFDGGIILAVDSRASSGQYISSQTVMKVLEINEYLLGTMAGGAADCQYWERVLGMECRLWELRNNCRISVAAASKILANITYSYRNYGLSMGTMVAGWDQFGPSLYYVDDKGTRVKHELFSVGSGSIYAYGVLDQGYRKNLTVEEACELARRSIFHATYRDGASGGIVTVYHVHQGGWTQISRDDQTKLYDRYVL

Homo sapiens = species on record: Homo sapiens; assay: To identify inhibition of the IFN signalling (Jak-Stat) pathway via expression of an eGFP reporter gene under the control of an IFN-stimulated response element (ISRE) containing MxA promoter.; format: functional; details: 30 µM
[6] = target: T4, Tyrosyl-tRNA synthetase, putative (Trypanosoma cruzi (strain CL Brener)) (UniProt Q4DSP6); assay: Trypanosoma cruzi tyrosyl tRNA synthetase (TcYRS) _High Tyrosine SOP; format: functional; details: 30 µM; further: in the data most compounds retested in dose-response had high values
T4 sequence (whole entry): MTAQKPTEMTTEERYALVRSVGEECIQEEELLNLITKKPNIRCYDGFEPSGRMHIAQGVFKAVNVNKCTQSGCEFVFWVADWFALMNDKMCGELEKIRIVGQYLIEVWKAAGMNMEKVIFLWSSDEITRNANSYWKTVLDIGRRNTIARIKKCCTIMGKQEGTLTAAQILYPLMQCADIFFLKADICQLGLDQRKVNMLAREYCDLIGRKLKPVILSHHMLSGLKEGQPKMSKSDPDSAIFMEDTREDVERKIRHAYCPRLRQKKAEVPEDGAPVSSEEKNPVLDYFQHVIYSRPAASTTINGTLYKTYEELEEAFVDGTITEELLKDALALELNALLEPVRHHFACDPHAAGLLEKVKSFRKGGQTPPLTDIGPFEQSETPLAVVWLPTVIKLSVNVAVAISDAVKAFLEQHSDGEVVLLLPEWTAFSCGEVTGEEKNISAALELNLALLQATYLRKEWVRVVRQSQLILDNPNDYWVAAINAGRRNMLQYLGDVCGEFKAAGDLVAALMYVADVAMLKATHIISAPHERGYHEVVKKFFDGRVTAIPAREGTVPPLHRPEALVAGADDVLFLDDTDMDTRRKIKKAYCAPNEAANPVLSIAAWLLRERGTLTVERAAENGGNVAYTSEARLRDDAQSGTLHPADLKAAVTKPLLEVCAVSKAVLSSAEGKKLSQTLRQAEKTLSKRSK

[7] = target: T4, Tyrosyl-tRNA synthetase, putative (Trypanosoma cruzi (strain CL Brener)); assay: Trypanosoma cruzi tyrosyl tRNA synthetase (TcYRS) SOP; format: functional; details: 30 µM
[8] = target: Chromo domain-containing protein 1 (Saccharomyces cerevisiae (strain ATCC 204508 / S288c) (Baker's yeast)) (UniProt P32657); assay: ScCHD-1 Enzyme Inhibition Assay; format: functional; details: 30 µM; further: in the data most compounds retested in dose-response had high values
Chromo domain-containing protein 1 (Saccharomyces cerevisiae (strain ATCC 204508 / S288c) (Baker's yeast)), sequence (P32657 whole entry, the tested form may be a part): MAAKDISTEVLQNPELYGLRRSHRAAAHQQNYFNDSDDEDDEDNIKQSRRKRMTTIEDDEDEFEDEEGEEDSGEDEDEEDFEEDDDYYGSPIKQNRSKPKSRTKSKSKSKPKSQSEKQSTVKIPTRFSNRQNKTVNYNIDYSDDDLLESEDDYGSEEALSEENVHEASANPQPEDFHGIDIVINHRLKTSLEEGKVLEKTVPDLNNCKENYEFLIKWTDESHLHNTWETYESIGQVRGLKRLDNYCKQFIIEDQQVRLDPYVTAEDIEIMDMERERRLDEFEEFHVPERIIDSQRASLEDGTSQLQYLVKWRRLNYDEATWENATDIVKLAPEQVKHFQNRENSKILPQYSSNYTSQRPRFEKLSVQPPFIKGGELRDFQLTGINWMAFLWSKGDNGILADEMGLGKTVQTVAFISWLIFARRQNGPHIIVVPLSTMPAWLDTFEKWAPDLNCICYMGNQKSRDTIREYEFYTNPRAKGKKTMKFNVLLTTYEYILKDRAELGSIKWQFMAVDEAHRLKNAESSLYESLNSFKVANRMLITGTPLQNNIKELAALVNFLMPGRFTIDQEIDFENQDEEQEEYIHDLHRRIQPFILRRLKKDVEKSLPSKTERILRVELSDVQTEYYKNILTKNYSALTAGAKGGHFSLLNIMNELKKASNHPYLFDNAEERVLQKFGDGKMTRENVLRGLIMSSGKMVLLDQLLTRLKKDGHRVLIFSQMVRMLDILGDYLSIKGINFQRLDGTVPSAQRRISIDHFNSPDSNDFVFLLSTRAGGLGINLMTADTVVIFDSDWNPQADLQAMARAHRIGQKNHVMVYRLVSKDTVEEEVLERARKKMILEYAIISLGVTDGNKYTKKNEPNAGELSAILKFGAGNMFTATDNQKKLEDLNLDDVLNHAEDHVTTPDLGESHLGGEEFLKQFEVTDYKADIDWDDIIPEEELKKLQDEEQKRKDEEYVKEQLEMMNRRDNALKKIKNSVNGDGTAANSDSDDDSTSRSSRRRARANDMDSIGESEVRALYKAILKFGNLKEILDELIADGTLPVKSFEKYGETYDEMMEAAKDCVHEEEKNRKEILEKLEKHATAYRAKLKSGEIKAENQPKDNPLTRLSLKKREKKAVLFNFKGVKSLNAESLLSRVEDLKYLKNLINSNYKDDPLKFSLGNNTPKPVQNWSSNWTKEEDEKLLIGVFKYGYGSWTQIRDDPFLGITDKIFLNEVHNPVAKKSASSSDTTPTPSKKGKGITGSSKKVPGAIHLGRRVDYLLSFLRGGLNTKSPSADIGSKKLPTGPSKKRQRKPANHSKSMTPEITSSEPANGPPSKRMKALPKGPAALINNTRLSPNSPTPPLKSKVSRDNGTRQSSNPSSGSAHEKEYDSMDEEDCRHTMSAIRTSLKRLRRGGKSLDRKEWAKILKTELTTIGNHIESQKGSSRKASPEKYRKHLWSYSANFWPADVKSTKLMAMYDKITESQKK

Protein translocase subunit SecA (Escherichia coli (strain K12)), sequence (P10408 whole entry): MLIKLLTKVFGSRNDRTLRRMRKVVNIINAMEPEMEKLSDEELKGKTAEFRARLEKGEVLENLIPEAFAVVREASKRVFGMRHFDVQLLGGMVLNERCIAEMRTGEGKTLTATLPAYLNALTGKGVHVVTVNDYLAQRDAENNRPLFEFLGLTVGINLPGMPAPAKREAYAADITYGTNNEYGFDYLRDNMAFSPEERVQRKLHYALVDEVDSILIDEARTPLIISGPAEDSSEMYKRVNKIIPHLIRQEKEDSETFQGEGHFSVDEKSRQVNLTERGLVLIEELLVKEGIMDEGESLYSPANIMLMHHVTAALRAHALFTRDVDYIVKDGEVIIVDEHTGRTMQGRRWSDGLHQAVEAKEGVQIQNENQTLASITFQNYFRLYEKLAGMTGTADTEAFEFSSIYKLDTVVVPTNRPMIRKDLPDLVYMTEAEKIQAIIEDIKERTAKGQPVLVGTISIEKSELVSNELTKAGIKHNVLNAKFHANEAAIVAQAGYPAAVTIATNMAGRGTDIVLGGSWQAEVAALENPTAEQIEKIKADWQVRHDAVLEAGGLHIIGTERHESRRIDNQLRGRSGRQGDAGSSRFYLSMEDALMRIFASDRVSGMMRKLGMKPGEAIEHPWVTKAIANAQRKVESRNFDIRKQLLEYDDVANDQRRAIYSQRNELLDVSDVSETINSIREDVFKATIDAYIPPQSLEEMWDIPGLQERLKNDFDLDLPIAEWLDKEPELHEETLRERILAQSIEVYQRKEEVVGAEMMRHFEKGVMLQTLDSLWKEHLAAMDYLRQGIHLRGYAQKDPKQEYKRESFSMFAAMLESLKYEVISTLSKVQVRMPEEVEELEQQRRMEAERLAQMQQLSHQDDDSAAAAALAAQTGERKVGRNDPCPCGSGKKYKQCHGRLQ

| Compound | Percent Effect [1] [%] | Percent Effect [2] [%] | Percent Effect [3] [%] | Percent Effect (Trypanosoma cruzi) [%] | Percent Effect [4] [%] | Percent Effect [5] [%] | Percent Effect (Homo sapiens) [%] | Percent Effect [6] [%] | Percent Effect [7] [%] | Percent Effect [8] [%] |
| --- | --- | --- | --- | --- | --- | --- | --- | --- | --- | --- |
| COCCN1CC[C@]2(CN(C(=O)c3cccs3)C[C@H]2C)C1=O | 0.25 | 1.3 | 1.96 | -0.938 | -0.457 | 9.7 | 0.303 | 0.966 | 0 | 0.0651 |
| CC(NC(=O)c1cc(Br)c2c(c1)OCCO2)C(N)=O (stereo not given) | -7.52 | 18.7 | 6.37 | 5.82 | -3.55 | 17.9 | 0.842 | 2.63 | 10.3 | 77.7 |
| CC(C)c1nc(CN(C)C2CCN(CCNS(C)(=O)=O)C2)no1 (stereo not given) | -0.486 | 15.6 | -6.45 | -5.78 | -11.7 | 12.5 | 12.2 | 3.92 | 7.06 | -13 |
| COC1CC2(CCN(Cc3ccc4c(c3)OCO4)CC2)C1 | -2.7 | 24.7 | -4 | -2.63 | 1.83 | 10 | -11.4 | 6.76 | 12.5 | -8.26 |
| Cc1nc(C)n(CC2CCCN2Cc2ccn(-c3ccccc3)n2)n1 (stereo not given) | 0.0578 | -20.8 | 13.8 | 0.933 | -4.3 | 4.04 | 3.86 | 4.9 | 16.5 | -7.02 |
| Cc1ccc2oc(C(=O)N3CCc4nnc(N(C)C)cc4C3)cc2n1 | -3.69 | 10.7 | 5.58 | 3.21 | 0.887 | 12.8 | 4.8 | 4.74 | 5.13 | -10.7 |
| Cc1cnc(CN(C)C2CCN(Cc3ccccc3C#N)C2)o1 (stereo not given) | 0.623 | 13.3 | -5.38 | -5.82 | 3.1 | 18.4 | 2.92 | 3.68 | 7.69 | -11.8 |
| O=C1CN(Cc2ccc(-c3ccccc3C(=O)O)cc2)CCN1 | 1.19 | 12 | -5.14 | -4.73 | -1.33 | 14.1 | 27.5 | 1.06 | 0 | -24.4 |
| CN(C)c1cc2c(nn1)CCN(C(=O)Cc1noc3ccccc13)C2 | -0.898 | 0 | -2.79 | 6.85 | 2.87 | -0.427 | -24.3 | 4.31 | -1.21 | -2.37 |
| CCN(C)c1ncnc2c1CCN(Cc1ccc(OC)cc1)CC2 | -4.72 | 6.49 | -9.08 | -2.04 | 2.43 | 13.5 | 25.4 | 0.526 | 7.69 | -4.67 |
| Cc1ccc(CNC(=O)CN2CCCC(Cn3cncn3)C2)s1 (stereo not given) | 0.165 | 21.3 | -6.68 | 3.61 | 3.99 | 22.3 | -8.31 | 4.74 | 12.8 | -11.2 |
| COc1ccccc1OCCN1CCCC(c2cc(C(N)=O)[nH]n2)C1 (stereo not given) | -3.66 | 2.67 | 8.25 | -3.01 | 4.43 | 12 | -0.623 | 2.63 | 5.13 | -8.44 |
